Consider 7 sequences from paper PMC11006913.

Targets include ALX4 (Homo sapiens, UniProt Q9H161 200-286, Q225E); SHOX (Homo sapiens, UniProt O15266 103-189, R173C); HESX1 (Homo sapiens, UniProt Q9UBX0 95-180, R109Q).
Assay in all cases: PBM; 200 nM protein, PBS
What all share (conditions): dsDNA, one strand shown

Assay [1] deals with PRRX1 (Homo sapiens, UniProt P54821 80-166, F113S).
Assay [2] has as its target HOXD13 (Homo sapiens, UniProt P35453 263-343, T313R).
Assay [3] concerns the target HOXD13 (Homo sapiens, UniProt P35453 263-343).
In assay [4] the target is HOXD13 (Homo sapiens, UniProt P35453 263-343, T313A).
HOXD13 (Homo sapiens, UniProt P35453 263-343, T313A), sequence (P35453 263-343 T313A): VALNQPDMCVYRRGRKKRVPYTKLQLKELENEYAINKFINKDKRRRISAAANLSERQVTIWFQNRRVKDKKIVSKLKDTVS
For assay [5], the target named is PRRX1 (Homo sapiens, UniProt P54821 80-166).
PRRX1 (Homo sapiens, UniProt P54821 80-166), sequence (P54821 80-166): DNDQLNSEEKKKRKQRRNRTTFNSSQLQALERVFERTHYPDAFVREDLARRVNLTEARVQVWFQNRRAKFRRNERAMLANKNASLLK
Assay [6] deals with MSX2 (Homo sapiens, UniProt P35548 130-214, R199I).
MSX2 (Homo sapiens, UniProt P35548 130-214, R199I), sequence (P35548 130-214 R199I): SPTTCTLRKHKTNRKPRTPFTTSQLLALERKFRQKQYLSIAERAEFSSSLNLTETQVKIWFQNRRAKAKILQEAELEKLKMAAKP
Assay [7] addresses ALX3 (Homo sapiens, UniProt O95076 139-225, N203Q).
Assay [8] addresses T1, NKX2-6 (Homo sapiens, UniProt A6NCS4 118-204).
T1 sequence: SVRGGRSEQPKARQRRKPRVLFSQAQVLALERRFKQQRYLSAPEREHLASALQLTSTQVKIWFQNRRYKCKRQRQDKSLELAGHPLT

Assay [9] addresses MSX2 (Homo sapiens, UniProt P35548 130-214).
In assay [10] the target is ALX3 (Homo sapiens, UniProt O95076 139-225).
ALX3 (Homo sapiens, UniProt O95076 139-225), sequence (O95076 139-225): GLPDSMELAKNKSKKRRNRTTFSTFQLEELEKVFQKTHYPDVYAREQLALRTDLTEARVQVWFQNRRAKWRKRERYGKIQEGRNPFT
The target of assay [11] is ALX3 (Homo sapiens, UniProt O95076 139-225, L168Q).
ALX3 (Homo sapiens, UniProt O95076 139-225, L168Q), sequence (O95076 139-225 L168Q): as the sequence (O95076 139-225) above, with L30Q counted along it
Assay [12] has as its target T2, NKX2-6 (Homo sapiens, UniProt A6NCS4 118-204, F151L).
T2 sequence: T1 sequence with F34L

For assay [13], the target named is ALX3 (Homo sapiens, UniProt O95076 139-225, L168V).
ALX3 (Homo sapiens, UniProt O95076 139-225, L168V), sequence (O95076 139-225 L168V): as the sequence (O95076 139-225) above, with L30V counted along it
Assay [14] concerns the target MSX2 (Homo sapiens, UniProt P35548 130-214, F161Y).
The target of assay [15] is ALX3 (Homo sapiens, UniProt O95076 139-225, N203S).
ALX3 (Homo sapiens, UniProt O95076 139-225, N203S), sequence (O95076 139-225 N203S): as the sequence (O95076 139-225) above, with N65S counted along it
In assay [16] the target is ALX1 (Homo sapiens, UniProt Q15699 118-204, L144V).
ALX1 (Homo sapiens, UniProt Q15699 118-204, L144V), sequence (Q15699 118-204 L144V): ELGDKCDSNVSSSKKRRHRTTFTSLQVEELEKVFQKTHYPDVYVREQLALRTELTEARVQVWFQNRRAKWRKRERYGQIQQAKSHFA
For another assay, the target named is T3, PAX4 (Homo sapiens, UniProt O43316 9-242, R200Q).
T3 sequence: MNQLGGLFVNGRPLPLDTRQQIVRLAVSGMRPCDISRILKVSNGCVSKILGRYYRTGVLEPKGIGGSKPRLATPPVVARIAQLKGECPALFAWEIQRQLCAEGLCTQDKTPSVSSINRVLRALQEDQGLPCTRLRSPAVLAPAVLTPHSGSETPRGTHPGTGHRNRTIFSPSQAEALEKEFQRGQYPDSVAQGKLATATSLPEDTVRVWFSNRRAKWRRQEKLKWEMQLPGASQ

The target in assay [17] is ALX1 (Homo sapiens, UniProt Q15699 118-204, L144R).
ALX1 (Homo sapiens, UniProt Q15699 118-204, L144R), sequence (Q15699 118-204 L144R): as the sequence (Q15699 118-204 L144V) above, with V27R counted along it
For assay [18], the target named is ALX1 (Homo sapiens, UniProt Q15699 118-204).
ALX1 (Homo sapiens, UniProt Q15699 118-204), sequence (Q15699 118-204): as the sequence (Q15699 118-204 L144V) above, with V27L counted along it
For assay [19], the target named is PROP1 (Homo sapiens, UniProt O75360 56-141).
PROP1 (Homo sapiens, UniProt O75360 56-141), sequence (O75360 56-141): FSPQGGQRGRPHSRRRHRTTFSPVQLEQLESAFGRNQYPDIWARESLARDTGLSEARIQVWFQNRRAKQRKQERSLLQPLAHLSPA
Assay [20] has as its target PROP1 (Homo sapiens, UniProt O75360 56-141, R99H).
The target of assay [21] is PROP1 (Homo sapiens, UniProt O75360 56-141, F88S).
PROP1 (Homo sapiens, UniProt O75360 56-141, F88S), sequence (O75360 56-141 F88S): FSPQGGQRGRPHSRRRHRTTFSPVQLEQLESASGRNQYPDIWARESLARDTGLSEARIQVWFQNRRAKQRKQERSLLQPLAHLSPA
For assay [22], the target named is HOXA2 (Homo sapiens, UniProt O43364 129-215, R185T).
HOXA2 (Homo sapiens, UniProt O43364 129-215, R185T), sequence (O43364 129-215 R185T): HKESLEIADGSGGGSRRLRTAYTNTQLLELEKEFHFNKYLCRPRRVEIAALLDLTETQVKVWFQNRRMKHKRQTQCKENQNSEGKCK
Assay [23] addresses HOXA2 (Homo sapiens, UniProt O43364 129-215, R185K).
In assay [24] the target is HOXA2 (Homo sapiens, UniProt O43364 129-215, Y150S).
HOXA2 (Homo sapiens, UniProt O43364 129-215, Y150S), sequence (O43364 129-215 Y150S): as the sequence (O43364 129-215 R185T) above, with Y22S, T57R counted along it
Assay [25] has as its target HOXA2 (Homo sapiens, UniProt O43364 129-215).

Positions count from the first letter of the chain named.

PRRX1 (Homo sapiens, UniProt P54821 80-166, F113S), sequence (P54821 80-166 F113S): as the sequence (P54821 80-166) above, with F34S counted along it
HOXD13 (Homo sapiens, UniProt P35453 263-343, T313R), sequence (P35453 263-343 T313R): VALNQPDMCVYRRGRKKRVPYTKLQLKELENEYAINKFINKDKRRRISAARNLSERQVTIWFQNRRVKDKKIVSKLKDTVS
HOXD13 (Homo sapiens, UniProt P35453 263-343), sequence (P35453 263-343): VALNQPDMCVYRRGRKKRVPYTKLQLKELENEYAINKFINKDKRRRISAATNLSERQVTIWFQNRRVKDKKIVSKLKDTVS
MSX2 (Homo sapiens, UniProt P35548 130-214), sequence (P35548 130-214): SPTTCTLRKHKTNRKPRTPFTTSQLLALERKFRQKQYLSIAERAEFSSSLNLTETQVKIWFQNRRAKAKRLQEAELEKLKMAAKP
SHOX, sequence (O15266 103-189 R173C): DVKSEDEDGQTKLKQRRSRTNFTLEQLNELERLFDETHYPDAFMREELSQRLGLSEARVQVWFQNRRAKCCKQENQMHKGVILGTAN
HOXA2 (Homo sapiens, UniProt O43364 129-215), sequence (O43364 129-215): as the sequence (O43364 129-215 R185T) above, with T57R counted along it
PROP1 (Homo sapiens, UniProt O75360 56-141, R99H), sequence (O75360 56-141 R99H): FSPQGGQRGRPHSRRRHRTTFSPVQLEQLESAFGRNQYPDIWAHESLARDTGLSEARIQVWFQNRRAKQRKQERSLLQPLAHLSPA
HESX1, sequence (Q9UBX0 95-180 R109Q): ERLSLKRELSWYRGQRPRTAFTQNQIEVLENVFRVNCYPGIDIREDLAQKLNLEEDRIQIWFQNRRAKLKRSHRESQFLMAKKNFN
ALX3 (Homo sapiens, UniProt O95076 139-225, N203Q), sequence (O95076 139-225 N203Q): as the sequence (O95076 139-225) above, with N65Q counted along it
MSX2 (Homo sapiens, UniProt P35548 130-214, F161Y), sequence (P35548 130-214 F161Y): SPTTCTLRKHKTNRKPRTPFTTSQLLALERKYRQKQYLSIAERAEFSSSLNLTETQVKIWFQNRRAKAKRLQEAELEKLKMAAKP
ALX4, sequence (Q9H161 200-286 Q225E): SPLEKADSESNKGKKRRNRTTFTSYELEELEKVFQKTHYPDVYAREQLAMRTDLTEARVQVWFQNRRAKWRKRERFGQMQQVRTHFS
HOXA2 (Homo sapiens, UniProt O43364 129-215, R185K), sequence (O43364 129-215 R185K): as the sequence (O43364 129-215 R185T) above, with T57K counted along it

For the sequence CCCAAAGG, the binding signal with PRRX1 [1] was 9.18 upbm affinity estimate (log intensity, higher = more binding, comparable within an allelic series); in the assay with HOXD13 [2] it was 9.56 upbm affinity estimate (log intensity, higher = more binding, comparable within an allelic series); with HOXD13 [3] it was 9.54 upbm affinity estimate (log intensity, higher = more binding, comparable within an allelic series); in the assay with HOXD13 [4] it was 9.58 upbm affinity estimate (log intensity, higher = more binding, comparable within an allelic series); in the assay with PRRX1 [5], 9.15 upbm affinity estimate (log intensity, higher = more binding, comparable within an allelic series).
Turning to ACGCCCCG, the binding signal with PRRX1 [1] is 9.23 upbm affinity estimate (log intensity, higher = more binding, comparable within an allelic series); in the assay with MSX2 [6], 9.45 upbm affinity estimate (log intensity, higher = more binding, comparable within an allelic series); with ALX3 [7] it was 7.74 upbm affinity estimate (log intensity, higher = more binding, comparable within an allelic series); in the assay with NKX2-6 [8], 9.2 upbm affinity estimate (log intensity, higher = more binding, comparable within an allelic series); in the assay with MSX2 [9], 9.36 upbm affinity estimate (log intensity, higher = more binding, comparable within an allelic series); with ALX3 [10], 7.57 upbm affinity estimate (log intensity, higher = more binding, comparable within an allelic series). Also, the binding signal with ALX3 [11] is 7.68 upbm affinity estimate (log intensity, higher = more binding, comparable within an allelic series); with NKX2-6 [12] it was 9.33 upbm affinity estimate (log intensity, higher = more binding, comparable within an allelic series); with ALX3 [13] it was 7.67 upbm affinity estimate (log intensity, higher = more binding, comparable within an allelic series); with MSX2 [14], 9.41 upbm affinity estimate (log intensity, higher = more binding, comparable within an allelic series); in the assay with ALX3 [15], 7.73 upbm affinity estimate (log intensity, higher = more binding, comparable within an allelic series); with PRRX1 [5], 9.08 upbm affinity estimate (log intensity, higher = more binding, comparable within an allelic series).
AATTAAAC: the binding signal with PRRX1 [1] is 11.1 upbm affinity estimate (log intensity, higher = more binding, comparable within an allelic series); with ALX4, 12.8 upbm affinity estimate (log intensity, higher = more binding, comparable within an allelic series); with ALX1 [16], 11.3 upbm affinity estimate (log intensity, higher = more binding, comparable within an allelic series); with PAX4, 11.8 upbm affinity estimate (log intensity, higher = more binding, comparable within an allelic series); with SHOX, 9.29 upbm affinity estimate (log intensity, higher = more binding, comparable within an allelic series); with ALX1 [17], 11 upbm affinity estimate (log intensity, higher = more binding, comparable within an allelic series). The binding signal was 8.69 upbm affinity estimate (log intensity, higher = more binding, comparable within an allelic series) with HESX1; 10.2 upbm affinity estimate (log intensity, higher = more binding, comparable within an allelic series) in the assay with ALX3 [11]; 9.91 upbm affinity estimate (log intensity, higher = more binding, comparable within an allelic series) in the assay with ALX3 [13]; 12 upbm affinity estimate (log intensity, higher = more binding, comparable within an allelic series) with ALX1 [18].
GGCCTACC: the binding signal in the assay with PRRX1 [1] was 9.31 upbm affinity estimate (log intensity, higher = more binding, comparable within an allelic series); with HOXD13 [2], 9.55 upbm affinity estimate (log intensity, higher = more binding, comparable within an allelic series); with HOXD13 [3], 9.49 upbm affinity estimate (log intensity, higher = more binding, comparable within an allelic series); in the assay with HOXD13 [4] it was 9.59 upbm affinity estimate (log intensity, higher = more binding, comparable within an allelic series); with PRRX1 [5] it was 9.37 upbm affinity estimate (log intensity, higher = more binding, comparable within an allelic series).
For ACTTTAAG, the binding signal in the assay with PRRX1 [1] was 10.1 upbm affinity estimate (log intensity, higher = more binding, comparable within an allelic series); in the assay with NKX2-6 [8], 12.5 upbm affinity estimate (log intensity, higher = more binding, comparable within an allelic series); in the assay with NKX2-6 [12], 10.3 upbm affinity estimate (log intensity, higher = more binding, comparable within an allelic series); in the assay with PRRX1 [5] it was 10.8 upbm affinity estimate (log intensity, higher = more binding, comparable within an allelic series).
In the case of GAGCGGCC, the binding signal was 9.25 upbm affinity estimate (log intensity, higher = more binding, comparable within an allelic series) with PRRX1 [1]; 6.83 upbm affinity estimate (log intensity, higher = more binding, comparable within an allelic series) with PROP1 [19]; 6.8 upbm affinity estimate (log intensity, higher = more binding, comparable within an allelic series) in the assay with PROP1 [20]; 6.52 upbm affinity estimate (log intensity, higher = more binding, comparable within an allelic series) with PROP1 [21]; 9.59 upbm affinity estimate (log intensity, higher = more binding, comparable within an allelic series) in the assay with PRRX1 [5].
Take ACGCCGGA: the binding signal in the assay with PRRX1 [1] is 9.29 upbm affinity estimate (log intensity, higher = more binding, comparable within an allelic series); with HOXA2 [22] it was 7.08 upbm affinity estimate (log intensity, higher = more binding, comparable within an allelic series); with HOXA2 [23] it was 10.3 upbm affinity estimate (log intensity, higher = more binding, comparable within an allelic series); with HOXA2 [24], 10.5 upbm affinity estimate (log intensity, higher = more binding, comparable within an allelic series); in the assay with PRRX1 [5] it was 9.34 upbm affinity estimate (log intensity, higher = more binding, comparable within an allelic series); with HOXA2 [25], 7.28 upbm affinity estimate (log intensity, higher = more binding, comparable within an allelic series).
